Data: PubChem BioAssay
Activity calls are given as the source filed them. Unless noted, no rule for the calls is given here.

Columns and labels:
[1] = tested on: XIP peptide (Xip251-270) binding; test: small-molecule binders of XIP peptide, primary screen, biochemical, small-molecule microarray, fluorescence 635/667 nm, 0.1 µg/mL protein (AID 1182); details: fluorescent protein binding, 635 nm, higher = more signal, called active from +8 up or from −8 down
XIP peptide (Xip251-270) = test: small-molecule binders of XIP peptide, primary screen, biochemical, small-molecule microarray, fluorescence 635/667 nm, 0.5 µg/mL protein (AID 1183); details: small-molecule microarray binding, fluorescence 635 nm; higher = more signal
[2] = Plasmodium falciparum growth inhibition, primary screen, strain 3D7, DAPI fluorescence, 100 nL (AID 1184);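 also: parasites grown inside human red blood cells in medium with human serum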; details: P. falciparum 3D7 growth, 3 d, higher = more signal
[3] = target: Homeobox protein Hox-A13 (Mus musculus) (UniProt Q62424); test: inhibitors of HoxA13-DNA binding, primary screen, biochemical, fluorescence polarization, labeled oligonucleotide (AID 1185); details: 15 min, higher = more signal, called active from +8 up or from −8 down
[4] = inhibitors of hydroxyurea-induced Chk1 phosphorylation, primary screen, imaging, HeLa, phospho-Chk1 antibody, percent positive cells (AID 1186); details: hydroxyurea-induced phospho-Chk1 immunofluorescence imaging, higher = more signal
[5] = inhibitors of hydroxyurea-induced Chk1 phosphorylation, primary screen, imaging, HeLa, phospho-Chk1 nuclear intensity (AID 1187); details: hydroxyurea-induced phospho-Chk1 immunofluorescence imaging, higher = more signal

Homeobox protein Hox-A13 (Mus musculus), sequence (Q62424 whole entry, looked up): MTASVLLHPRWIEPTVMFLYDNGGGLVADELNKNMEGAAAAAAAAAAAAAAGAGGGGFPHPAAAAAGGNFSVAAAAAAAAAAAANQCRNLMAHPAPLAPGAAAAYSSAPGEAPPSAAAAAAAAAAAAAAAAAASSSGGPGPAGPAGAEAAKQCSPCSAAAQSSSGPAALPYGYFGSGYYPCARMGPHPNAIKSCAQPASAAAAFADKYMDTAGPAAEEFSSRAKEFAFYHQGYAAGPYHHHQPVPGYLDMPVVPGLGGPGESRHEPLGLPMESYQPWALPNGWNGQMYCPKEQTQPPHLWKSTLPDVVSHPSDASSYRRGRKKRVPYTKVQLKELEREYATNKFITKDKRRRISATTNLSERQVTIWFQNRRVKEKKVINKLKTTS

| Structure (SMILES) | composite z-score [1] | composite z-score (XIP peptide (Xip251-270)) | z-score [2] | z-score [3] | z-score [4] | z-score [5] |
| --- | --- | --- | --- | --- | --- | --- |
| COc1cc2c(cc1O)C(C)N(Cc1cc3c(cc1Br)OCO3)CC2 (configuration not stated) | 1.5 (inactive) | 0.291 | -2.03 | -1.58 (inactive) | -0.765 (inactive) | -1.06 (inactive) |
| COCCCNC(=O)[C@]1(CCC(=O)OC(C)(C)C)N=C(c2ccc(OCCCO)cc2)O[C@@H]1c1ccccc1 | 0.538 (inactive) | 0.817 | 0.83 | -6.02 (inactive) | -0.289 (inactive) | -0.288 (inactive) |
| O=C1OC[C@@H](c2ccccc2)N2CC(/C=C/c3ccccc3)=CC12 (some centres not stated) | 0.587 (inactive) | 0.0221 | 0.643 | -1.36 (inactive) | -0.303 (inactive) | -0.493 (inactive) |
| COCCOC(=O)N1C(=O)[C@@]2(c3cc(C#CC4(O)CCCCCC4)ccc31)[C@H](C(N)=O)[C@H]1C(=O)O[C@H](c3ccccc3)[C@H](c3ccccc3)N1[C@@H]2c1ccc(O)cc1 | 0.722 (inactive) | 0.503 | 0.997 | -2.76 (inactive) | -0.102 (inactive) | 0.245 (inactive) |
| O=C1O[C@@H](c2ccccc2)[C@@H](c2ccccc2)N2[C@@H](c3ccccc3OCCO)[C@]3(C(=O)Nc4ccc(C#CC5=CCCCC5)cc43)[C@@H](C(=O)NC[C@H](O)c3ccccc3)[C@H]12 | 0.409 (inactive) | 0.0598 | -1.7 | 1.62 (inactive) | -0.336 (inactive) | -0.415 (inactive) |
| CCOC(=O)C1=C[C@@H](c2ccccc2)N(S(=O)(=O)c2ccc(C)cc2)[C@H]1c1cccc(Cl)c1 | 0.526 (inactive) | 0.803 | -2.03 | 0.587 (inactive) | 0.289 (inactive) | 0.284 (inactive) |
| CN(C)CCCCNC(=O)[C@H]1C[C@H]2C(=O)N3CCC[C@H]3C(=O)N2[C@H]1c1ccc(O)cc1 | -0.301 (inactive) | 0.538 | -1.25 | -0.12 (inactive) | 0.331 (inactive) | 0.513 (inactive) |
| COc1cc(CO)cc(I)c1O[C@H]1C=C(C(=O)NCCO)C[C@@H](N(CC2CCCCC2)C(=O)c2ccc(C(F)(F)F)cc2)[C@@H]1O | -0.175 (inactive) | 0.516 | 1.09 | -6.43 (inactive) | -0.409 (inactive) | -0.884 (inactive) |
| CC(C)C(O)C1C=CC2C(=O)N(C)C(=O)C2N1Nc1ccccc1 (configuration not stated) | 0.292 (inactive) | 0.655 | 0.771 | -1.81 (inactive) | 0.331 (inactive) | 0.193 (inactive) |
| [N-]=[N+]=Nc1ccccc1C[C@@]1(C(=O)O)N=C(c2ccc(OCCCO)cc2)O[C@@H]1c1ccccc1 | 0.57 (inactive) | 0.707 | -0.188 | -5.79 (inactive) | 0.167 (inactive) | 0.149 (inactive) |
| C[n+]1ccc(CCCO)cc1 | 0.955 (inactive) | 1.02 | -1.21 | -2.17 (inactive) | -0.0124 (inactive) | 0.102 (inactive) |
| COCCOC(=O)N1C(=O)[C@@]2(c3ccccc31)[C@H](C(=O)N1CCN(c3ncccn3)CC1)[C@H]1C(=O)O[C@H](c3ccccc3)[C@H](c3ccccc3)N1[C@@H]2c1ccc(OCCO)cc1 | 0.707 (inactive) | 0.791 | -1.93 | -0.387 (inactive) | 0.065 (inactive) | 0.182 (inactive) |
| CO[C@H]1O[C@H](CO)[C@@H](OC(=O)Nc2ccc(C(F)(F)F)cc2)[C@H](OC(=O)Nc2ccc3c(c2)OCO3)[C@H]1OC(=O)Nc1ccc2c(c1)OCO2 | 1.22 (inactive) | 0.898 | -1.76 | -3.94 (inactive) | -0.318 (inactive) | -0.559 (inactive) |
| C=C(/C=C/CNS(=O)(=O)c1ccc(C)cc1)[C@H](O)[C@H]1CCCN1S(=O)(=O)c1ccccc1[N+](=O)[O-] | -0.121 (inactive) | 0.729 | -2.04 | -5.58 (inactive) | -0.0778 (inactive) | 0.181 (inactive) |
| CC(C)CN1C(=O)[C@@]2(c3ccc([N+](=O)[O-])cc3)CC(=O)N(CC34CC5CC(CC(C5)C3)C4)[C@@H]2c2ccc(CO)cc21 | 0.141 (inactive) | -0.0737 | -1.14 | 0.944 (inactive) | 0.016 (inactive) | -0.164 (inactive) |
| O=C1O[C@@H](c2ccccc2)[C@@H](c2ccccc2)N2[C@@H](c3ccc(O)cc3)[C@]3(C(=O)Nc4ccc(C#CCCO)cc43)[C@@H](C(=O)NC[C@H](O)c3ccccc3)[C@H]12 | 0.437 (inactive) | 0.478 | -0.656 | -5 (inactive) | -0.101 (inactive) | -0.46 (inactive) |

| Structure (SMILES) | composite z-score [1] | composite z-score (XIP peptide (Xip251-270)) | z-score [2] | z-score [3] | z-score [4] | z-score [5] |
| --- | --- | --- | --- | --- | --- | --- |
| C=C(C(=O)CC[C@H](OC(=O)c1cccnc1)c1ccc(CO)o1)C(C)C | 1.43 (inactive) | 0.62 | 0.566 | -5.25 (inactive) | 0.286 (inactive) | -0.0632 (inactive) |
| C=C(C(=O)CC[C@H](OC(=O)c1cccnc1)c1cccc(OCCO)c1)C(C)C | 0.24 (inactive) | 0.183 | -2.09 | -3.82 (inactive) | -0.556 (inactive) | -0.453 (inactive) |
| C[C@]1(C(=O)O)c2ccccc2C(=O)N(Cc2ccccc2)[C@H]1c1ccc(CO)cc1 | -0.339 (inactive) | 0.416 | -0.393 | -1.72 (inactive) | -0.107 (inactive) | 0.194 (inactive) |
| CC(C)(C)OC(=O)CC[C@]1(C(=O)NCCN2CCOCC2)N=C(c2ccc(OCCCO)cc2)O[C@H]1c1ccccc1N=[N+]=[N-] | 0.716 (inactive) | 0.864 | -1.73 | -4.1 (inactive) | 0.0695 (inactive) | 0.234 (inactive) |
| O=C1OCC=C[C@H]2OC34C=CCN(Cn5nnc6ccccc65)C(=O)[C@H]3N(CCCCCCO)C(=O)[C@@H]4[C@@H]12 (some centres not stated) | -0.231 (inactive) | -0.714 | -0.508 | -4.69 (inactive) | 0.197 (inactive) | 0.521 (inactive) |
| C=CC[C@]12N=C(c3ccc(OCCCO)cc3)O[C@H]1c1ccccc1N(C)C2=O | 2.91 (inactive) | 0.842 | -2.33 | -4.31 (inactive) | -0.0503 (inactive) | -0.394 (inactive) |
| COCCOC(=O)N1C(=O)[C@@]2(c3cc(C#CC4=CCCCC4)ccc31)[C@H](c1ccccc1OCCO)N1[C@H](c3ccccc3)[C@H](c3ccccc3)OC(=O)[C@H]1[C@@H]2C(=O)N1CCc2cc(OC)c(OC)cc2C1 | 3.26 (inactive) | 0.717 | -1.68 | 2.38 (inactive) | 0.0575 (inactive) | 0.139 (inactive) |
| [N-]=[N+]=NCc1ccccc1[C@H]1OC(c2ccc(OCCCO)cc2)=N[C@@]1(CCS(=O)(=O)c1ccccc1)C(N)=O | 1 (inactive) | 0.558 | -1.09 | -3.46 (inactive) | 0.163 (inactive) | 0.0372 (inactive) |
| CC(=O)N1Cc2ccccc2C[C@]2(N=C(c3ccc(OCCCO)cc3)O[C@@H]2c2ccccc2)C1=O | 1.84 (inactive) | 0.836 | -1.42 | -4.24 (inactive) | -0.151 (inactive) | -0.0442 (inactive) |
| CC(C)C(=C=CC[C@@H](O)c1ccccc1OCCO)C[C@@H](O)COCc1ccccc1 | 0.493 (inactive) | 0.401 | -1.47 | -4.7 (inactive) | -0.476 (inactive) | 1.12 (inactive) |
| C=C(C(=O)CC[C@H](OC(C)=O)c1cccc(OCCO)c1)C(C)C | -0.252 (inactive) | 0.565 | -1.96 | -4.74 (inactive) | 0.885 (inactive) | 0.41 (inactive) |
| CCCC[C@@H]1C[C@H]1[C@@H](NC(=O)c1cccnc1)c1ccc(-c2ccccc2)cc1 | -0.414 (inactive) | -0.0356 | -0.814 | -3.43 (inactive) | 0.577 (inactive) | 0.452 (inactive) |
| C[C@H]1ON(c2ccc(C(=O)OC(C)(C)C)cc2)[C@@H](c2ccc(O)cc2)[C@@H]1C(=O)N1C(=O)OC[C@@H]1c1ccccc1 | 0.0197 (inactive) | 0.446 | -1.47 | -4.21 (inactive) | 0.148 (inactive) | 0.062 (inactive) |
| [N-]=[N+]=NCc1ccccc1C[C@@]1(C(N)=O)N=C(c2ccc(OCCCO)cc2)O[C@@H]1c1ccccc1CN=[N+]=[N-] | 0.145 (inactive) | 0.0228 | -1.91 | -1.91 (inactive) | -0.228 (inactive) | -0.347 (inactive) |
| C=C1C2CC3C(=C4C(CO[C@@H]4[C@H]4CCCN4S(=O)(=O)c4ccccc4[N+](=O)[O-])C4C(=O)N(C)C(=O)C34)CC2C(=O)N1C (some centres not stated) | 0.253 (inactive) | 0.849 | 0.769 | -7.2 (inactive) | -0.0718 (inactive) | 0.645 (inactive) |
| COc1ccc(CCNC(=O)[C@@]2(Sc3ccc(C)cc3)CC(=O)N(Cc3cc(C(F)(F)F)cc(C(F)(F)F)c3)[C@@H]2c2ccc(CO)cc2I)cc1 | 0.439 (inactive) | 0.858 | 0.725 | -2.57 (inactive) | 0.261 (inactive) | 0.688 (inactive) |
